Experimental data as given in the supplement of paper PMC3334620.
In all, about 33,000 sequences were measured (“E-score (-0.5 to 0.5)”: median about -8e-05, highest 2% from about 0.23 on). The list comes from a sample in which the highest values are over-represented; it also holds similar and randomly drawn sequences.

Each sequence was assayed against T1, Nrg2 (UniProt P38082) (assay: PBM E-score (8-mer binding enrichment) (E-score (-0.5 to 0.5)); higher = stronger / more preferred TF binding). Settings: protein concentration: 100 nM; construct: GST-full length.
T1 sequence: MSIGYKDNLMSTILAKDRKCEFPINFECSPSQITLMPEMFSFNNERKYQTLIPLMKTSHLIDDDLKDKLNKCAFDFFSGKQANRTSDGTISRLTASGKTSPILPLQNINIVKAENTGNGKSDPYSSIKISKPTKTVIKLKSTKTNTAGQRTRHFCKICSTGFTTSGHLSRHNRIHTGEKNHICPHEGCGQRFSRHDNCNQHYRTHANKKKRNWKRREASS
Protocol: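 Universal 'all 10-mer' protein binding microarrays (Agilent AMADID 015681) probed with GST-tagged S. cerevisiae TFs (full-length or DBD) made by in vitro transcription/translation (PURExpress), about 100-200 nM. Bound TF was detected with fluorescent anti-GST. Each ungapped 8-mer (which stands for itself and its reverse complement) is scored by the PBM enrichment score (E-score), a modified Wilcoxon-Mann-Whitney statistic from -0.5 to +0.5, computed with the Universal PBM Analysis Suite. Scale: above 0.35 generally sequence-specific binding.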

Sequence	PBM E-score
AAACAATA	0.261
ATATCGCA	-0.0927
ATTTACTA	0.0988
CTAGTCGA	-0.0659
AACTTATT	0.256
AATGGCAG	0.0917
TAGCATGA	0.149
ACCGCGGG	0.171
GATACCCC	0.0656
GCGCGGGA	0.0263
CGGGTCGA	-0.181
ATATATAC	0.329
GATTTCGA	0.00717
AAACCATC	0.103
ATAACCCA	-0.0462
AACCCTAT	0.195
ATTTCCCC	0.153
ATCGATTA	0.0753
ATTATACC	0.18
CCTCGAAG	0.0341
ATGCTCCA	0.0544
AGCTTTAC	-0.26
AATGGGGA	0.0109
ACCGACAC	-0.0406
CTTGAAGC	-0.0505

Sequence	PBM E-score
ATTACCAA	0.0553
AATCATTA	0.0429
CGTTCTCA	-0.0327
CGCATTGC	0.148
GTACTAAA	0.121
GGAATTAA	0.153
GAACAATC	0.0696
CATGCTAG	-0.00401
GAGGTGCC	-0.0447
ACATAGTA	0.0458
AAATGAAC	0.0486
CCTGGGTA	-0.159
GGATTATA	0.24
AATAAAGA	0.0604
GAACTAGA	0.0203
CTGTTCGC	0.0452
CCTGCTGA	0.171
AAGGGAGC	-0.187
AGTAGATA	0.249
TGGATAAA	0.0491
GCTGCACC	-0.0621
TGCCCACA	-0.0506
AATACCTA	0.144
CAGGGTGC	0.19
ATCTGCGG	0.229

Sequence	PBM E-score
AGGACCCG	0.0935
CCCTGTCC	0.0104
GAACACTA	0.0307
AAGATCTT	-0.0257
ATCTGAGG	0.0579
CAGTGAAC	0.248
ACAACAGA	-0.0576
ACCCCTCA	0.0629
CAGTGAAG	-0.0253
ACATAAAC	0.0128
TGAGTTAA	0.0318
GACCCTAA	0.237
CGGTGATA	-0.0567
GTCTTTCA	-0.177
CGATATTA	0.23
AACCCGAA	0.0237
GATACAAA	0.18
ACTCCCGG	-0.0764
CCATTCAC	0.0939
GAATATCA	0.0654
GTAAATTA	-0.132
ATACATAC	0.0623
CAGATATC	0.133
CGGGTCCA	0.0193
GCGAATTA	0.279

Sequence	PBM E-score
ATCCCTTA	0.0558
CCTCGAGG	0.242
AAGTAAGG	0.159
AGAGTTGA	-0.073
ATGTGAGG	-0.0251
ATCTCATC	0.0993
ACGTGAGA	-0.11
CTCTTGAA	-0.0353
GTGAGCAA	-0.0485
GATACACC	0.0324
AAGAAGGC	-0.197
AGGCGCCG	-0.0298
GTCAGGCA	-0.108
AAAATCAT	-0.0452
GGGGACCC	0.143
CCAATAAA	0.079
ACCTCCCG	-0.177
GCGCTGGA	0.0138
GACAATAC	0.232
TCGAAACA	0.232
ATTTTCTC	0.106
ACCGAACC	-0.254
GGGGTTCA	0.166
CTGAACGA	-0.166
CGCTTGAG	-0.0135

Sequence	PBM E-score
AACGGCGT	-0.11
GTATTATA	0.254
CTGCGCGA	-0.0667
AAAGGGTC	0.318
AACTTATA	0.145
ACGAGTAA	0.244
CTGTCGAC	-0.0435
AGGGGTCA	0.128
CATACCAC	-0.0447
ATACCCTC	0.0223
GTCCCACA	0.0612
AAAATGGA	0.308
AAAGTAGT	0.0374
GGAAATGA	0.25
AGTTGGCA	0.1
GGCATGCA	-0.113
GTCCATGA	-0.237
ACTCATAT	-0.028
TCCAGGGA	0.242
ATCAAACC	0.123
CCTAACTC	-0.0633
ACAGGCTC	-0.159
AGAGCGAG	-0.0653
CAAAACCA	0.249
ATATATAT	0.107

Sequence	PBM E-score
CAACCGCG	0.271
GGCCCTGA	0.24
ATGCGCGG	0.121
CAATTATG	0.0379
TAACTGCA	0.157
ACAGGGAC	0.339
GTTGGTCA	0.229
GACCGGAC	-0.168
TCTCTAAA	-0.134
GTGTATTA	0.233
AATATAGG	0.229
AACAGATG	-0.0815
ATCATAGG	-0.0259
TACACGAA	0.18
CATATTAA	0.129
CAACCCTG	0.252
AATCATAG	0.235
CATCTCTC	0.148
CGACACAG	-0.0558
AATGGAAC	0.108
CAGCAACA	0.159
AGCAGTGC	-0.287
AAGTATGA	0.0335
GGTTGCAA	0.111
AAGGGTCT	0.273

Sequence	PBM E-score
AACATATT	0.0545
CAGACGAA	0.252
TCGTGAGA	-0.0385
ACTACAGA	0.131
CCACCGAA	0.0334
GCTACGCA	-0.108
GAACGCTC	-0.107
GCAACAAA	0.176
AAATTCGA	-0.0488
GTCAAAAC	0.0485
ATCCGATA	0.00821
AGCCAGCG	-0.0673
AACGCAGA	-0.0108
TATAAGAA	0.12
CTGGCCGA	-0.163
GAAAGCCC	0.0882
CGAACAAG	0.165
ATCGGAAA	0.0359
TCCAGCAA	-0.151
ATCATTTC	0.242
AATTCCCG	-0.0292
ATTCGTCC	0.27
ACCCTGAG	0.368
ACGACCAT	-0.0998
CATCTCAG	0.23

Sequence	PBM E-score
AGAGGGAC	-0.0381
GTATGCAA	0.0781
CTTGCGCA	0.264
ATCGAAGA	0.193
GCGCGCCC	0.0648
CGTTGCAA	0.0314
AGGTGTAC	-0.145
AGATCAAC	0.07
GACGCTAC	-0.0645
AGTGCACG	0.0226
CGCGGATC	0.037
CTATTAAA	0.151
ATTAATGA	0.235
CAACCTAA	0.059
GGTCGCGA	0.242
ACTAGTAT	0.246
CCGCGGGC	0.0924
CAACGGTG	-0.187
AGTCGCGA	0.226
CGTCCGAG	0.0587
AGATACAC	0.244
ACCCCTAA	0.172
GGACCCTA	0.305
GTATGAGA	0.133
CGACACCA	-0.124

Sequence	PBM E-score
CGGCGCGA	0.121
AGTGAGGC	-0.0681
AGCAAATC	0.147
CTATTATA	0.0933
ATATAACG	0.243
TCTCAACA	0.0641
ACAACCAG	0.101
CGCGGGCA	0.281
ACTAGGAC	-0.00051
AATCGAAG	0.264
CTTAACGA	0.123
AAGGATTA	-0.0123
CATTAGAA	0.0605
ATTGCAAA	0.127
ACTCATGA	0.143
ATTGTTTG	0.18
AAGCAGTC	-0.135
CATCAATC	-0.0356
AGTCAAGG	-0.174
CTCCCAAC	-0.0556
AAATCGAG	0.0129
CGATATTC	0.153
ATATATGG	0.23
ATACTGAT	0.225
TAAACTAA	0.186

Sequence	PBM E-score
CAAAGCGG	-0.0751
CAGTATGA	0.178
CGGCGAAC	-0.0868
GTGAACGA	-0.00481
CCAACTAA	0.0905
TAAATAGA	-0.125
AAGTGAGC	-0.0445
GCAATAGC	0.133
ACGTGGTG	-0.139
AGGGACGG	-0.0133
ACAACGCG	0.12
CCTGACCA	0.142
CAAGTTTC	-0.00709
AACTGCAC	0.0736
CTCTCACA	0.124
AAATCGCA	0.158
CCGGACAA	0.058
CCCTCGAG	0.143
AGCTACTA	0.0519
CGCAACTC	0.147
AGGACAGA	0.0623
GACTGGGA	-0.0261
ATATAAAG	0.0638
AGCGACCA	-0.0183
AGGGACTA	0.242

Sequence	PBM E-score
CCTGTATA	0.0265
AATCCCTG	0.278
GATGCAAA	0.0177
GACTCGGA	-0.226
GGGCTTCA	-0.103
CCAGGGAG	-0.107
AGGGTTAC	-0.14
CATAGCTC	-0.112
AACCCTTC	0.168
AATGCGCG	0.177
AGTGGTCA	-0.145
AACAAATT	0.251
CGTCGCCC	-0.282
AAAACTTA	0.0488
ACAATACT	0.241
ACCTTAGG	-0.191
ATGACAAG	0.142
CCCTGACG	0.138
AATGCGCA	0.296
CCCCTTGC	-0.0115
AAGCCCTC	-0.132
ACCCAGGA	-0.227
AAACTATT	-0.0651
AACCCGGG	0.255
CAGGCCAC	-0.141

Sequence	PBM E-score
AGTCAGTC	-0.127
GTTATTCA	0.105
TAACCGAA	-0.0477
CAAATGAA	-0.0303
TGATAGAA	-0.0926
ACCCTAGA	0.284
ACTAAGGG	0.0502
AGTGGTTC	-0.0506
ACTCCCCA	-0.0321
CGGAACCG	-0.162
GTCCCCAC	-0.178
GCAGCGTA	-0.128
CGCTACTA	0.234
AAGTGATT	0.0989
ACCCTTAA	0.152
ATTAGTGC	0.23
GCTTGCTA	-0.0547
ACAGGGTG	0.0367
CTAGGCAC	-0.162
ACCCTGCA	0.376
ACTCGCCT	0.063
CGCGCTAA	0.259
TCAGACGA	0.119
ACCAAGTC	0.111
GGGGCCCC	0.267

Sequence	PBM E-score
AAATCACT	0.124
AGACCCTG	0.431
ATAAGAAC	0.36
AGCAGCCA	0.0226
ACTAGTGG	0.123
ATAATTGA	0.276
AGGGTCGA	0.262
AACTACTC	0.184
ACAGGGAT	0.295
CTACGTTC	-0.178
GATAAATA	0.262
GCGATACA	-0.00403
TGCCCGCA	0.148
CGGCCCCA	-0.253
CCCCGCGG	0.0578
AGGGACAC	0.204
ACAAAAAC	0.0302
ATACAACG	0.0553
TCCCCTCA	0.235
ATATCCGA	0.235
CAGATGCA	-0.158
ACCGCGCG	0.301
ATGTCGAC	0.254
TATTGCAA	0.253
ACACTTCA	0.103

Sequence	PBM E-score
TCGCGAAA	0.161
CCGTCCGA	-0.257
AGGGTCAT	0.132
CATTAAAG	0.119
GTCGCGAC	0.37
ACTATTCG	0.193
CGTATTAG	0.0345
GCCCCAGC	0.0519
CAAGGTCG	0.00137
ATAAAAAA	0.0337
ACGAGTAT	0.0482
CGGTCGAC	-0.0395
ATATAACA	0.078
CCAGGGAA	0.0205
CAGGGATG	0.211
ATGGACCC	0.206
AGGTCCAA	-0.0549
ATGAATGC	0.13
CTTATTCA	-0.00255
